Hits are enriched below; roughly 6.2% of the tested compounds scored in any of these assays.
KB-3-1 tox: kills parental KB-3-1 adenocarcinoma cells; KB-3-1 viability, CellTiter-Glo ATP luminescence, 72 h; Potency, µM (top dose mostly 46.1 µM), hits mostly cytotoxic; 1.4% of 400,000 active; note: % is set by controls: 0 for no effect and ±100 for the full control effect; nearly all actives have a fitted effect of over 60% in size
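KB-3-1 parental drug-naive adenocarcinoma cells in DMEM/10% FBS, incubated 72 h at 37 C with pin-transferred compounds across a concentration series. Viability by CellTiter-Glo luminescence; concentration-response curves fitted after normalization.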
HT1080NT lethal: kills 2HG-producing HT-1080-NT fibrosarcoma cells | HT-1080-NT fibrosarcoma viability, CellTiter-Glo ATP luminescence, 48 h | 1.6% of 360,000 active | Potency, µM (titrated, usually from 46.1 µM), without a hit: at the highest dose activity, negative = less viability, hits mostly cytotoxic;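 note: NT is the 2HG producing partner of a matched IDH1 knockdown line; 0% = DMSO-treated cells and -100% = media-only wells without cells; nearly all actives have a fitted effect of over 55% in size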
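750 cells/well, RPMI + 5% FBS; 2 h settle, compound pin-transfer, 48 h at 37 degrees C. CellTiter-Glo 10 min RT, luminescence. Normalized to DMSO and media-only wells.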
HT1080 IDH1KD tx: kills HT-1080 cells with IDH1 knockdown; HT-1080 IDH1 knockdown viability, ATP luminescence, 48 h; Potency, µM (top dose mostly 46.1 µM), for the others: top-dose activity, negative = toxicity, actives largely listed as cytotoxic; 2% of 360,000 active;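 note: 0% = DMSO wells and -100% = cell-free medium wells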
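Using the IDH1-knockdown HT-1080 line run in the same batch and compound series as the NT line, viability after 48 h at 37 °C was determined by CellTiter-Glo luminescence and expressed as % activity.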
S2 tox: viability counter-screen for ATXN expression inhibitors; Potency, µM (doses to about 56.7 µM), usual class: cytotoxic; S2 cells (HEK-293 line with an ATXN2-luciferase reporter) viability, CellTiter-Fluor protease fluorescence, 24 h; 0.49% of 400,000 active; AID 651635; note: nearly all actives have a fitted effect of over 40% in size
ATXN2 expr inh: reduces ATXN2 reporter expression in HEK-293 cells; HEK-293 ATXN2-luciferase reporter, luminescence, 24 h; Potency, µM (doses to about 57 µM), without a hit: at the top dose activity change, negative = inhibition, most hits filed as inhibitors; 0.72% of 360,000 active; AID 1745845; note: % is set by controls: 0 for no effect and ±100 for the full control effect; nearly all actives have a fitted effect of over 55% in size
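ATXN2-luciferase reporter cells (luciferase flanked by upstream and downstream ATXN2 gene portions) were treated 24 h at 37 °C with compounds at up to 57 uM. SteadyGlo luminescence gave expression; GF-AFC fluorescence gave viability.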
KB-V1 cytotox: KB-V1 MDR subline cytotoxicity | KB-V1 MDR cells viability, CellTiter-Glo, 72 h | Potency, µM (titrated, usually from 46.1 µM), most hits filed as cytotoxic | 3.4% of 400,000 active | AID 1347076; note: % is set by controls: 0 for no effect and ±100 for the full control effect; nearly all actives have a fitted effect of over 60% in size
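In this primary screen, KB-V1 cells overexpressing P-gp are incubated with library compounds (lowest to highest concentration) for 72 h at 37 degrees C before a luminescent ATP viability read.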
An asterisk follows results filed as active; i = inactive; u = inconclusive; x = no result given; ! = not confirmed by another sample; [ ] = another dose, or the depositor's remark. Calls come from the whole dose curve; as a rule, active = well fitted curve in the direction sought with a large enough effect; inconclusive = small, poorly fitted or top-dose-only effect, or another doubt; inactive = no such curve, though single readings can be large; an effect the other way counts as inactive or inconclusive. Potency is the fitted concentration of half-maximal effect.

SMILES | KB-3-1 tox | HT1080NT lethal | HT1080 IDH1KD tx | S2 tox | ATXN2 expr inh | KB-V1 cytotox
CCOC(=O)c1sc(NC(=O)CN2CCN(c3ccc(OC)cc3)CC2)nc1C | i | -4% | 5% | i | -9% | u
CCOC(=O)c1ccccc1NC(=O)CSc1ncc(CO)n1Cc1ccc(C)cc1 | i | x | x | i | -25% | i
CCS(=O)c1scc(-c2ccc(Cl)cc2)c1C#N (configuration not stated) | u | -4% | 0% | i | x | 21µM*
O=C(CCc1nc(-c2ccccc2F)no1)Nc1ccc(Oc2ccccc2)cc1 | u | 15µM* | 16µM* | u | 46% | u
O=C(NCc1ccccc1CN1CCCC1)c1ccc(Cl)c(N2CCCC2=O)c1 | i | -2% | 3% | i | x | i
CCN(CC)c1ccc(C2=NNC(=O)CC2C)cc1[N+](=O)[O-] (configuration not stated) | 0.21µM* | 8%[9.24 µM] | u | i | 12% | u
CNc1nccc(-c2cccnc2Oc2cc(C(=O)Nc3cccc(C(F)(F)F)c3)ccc2C)n1 | x | x | x | x | 24µM* | x
Cc1cnc(NC(=O)C2C(=O)c3ccccc3S(=O)(=O)N2C)s1 (configuration not stated) | i | 1% | -2% | i | 10% | i
CCCOc1ccc(-c2nc(SC)[nH]c(=O)c2C#N)cc1OC | i | x | x | i | 10% | i
Cn1nc(C(=O)Nc2nc(-c3ccccn3)cs2)c2ccccc2c1=O | i | 0% | -11% | i | -29% | 1.3µM*
O=C1CCCC2=C1C(c1ccccc1Cl)N=C(Nc1nc3ccccc3o1)N2 (configuration not stated) | i | x | x | x | x | i
COc1ccc(NC(=O)Nc2ccc3c(c2)C(=O)N([C@H](C)CO)C[C@H](C)[C@@H](CN(C)C(=O)Nc2ccccc2)O3)cc1 | i | -1% | -2% | i | -3% | i
CC(C)CN(C(=O)COC(=O)CSc1ccccc1F)c1c(N)n(Cc2ccccc2)c(=O)[nH]c1=O | i | -1% | 2% | i | -3% | u
CCOc1ccc(Nc2c(S(=O)(=O)c3ccccc3)cnc3ccc(CC)cc23)cc1 | i | x | x | u | u | u
COCCCNC(=O)c1ccc(Cn2c(=O)c3ccccc3n(CC(=O)Nc3c(C)cccc3C)c2=O)cc1 | i | x | x | i | -4% | i
C=CCn1c(O)c(N=NC(=S)Nc2cccc(C)c2)c2ccccc21 | u | -6% | u | i | u | 2.9µM*
COc1cccc(-n2nc(C#N)c(Cl)cc2=O)c1 | u | 9.2µM* | 15µM* | 32µM* | 22µM* | i
Cc1ccc(CNS(=O)(=O)c2c(C)nc3sc(C)cn3c2=O)cc1 | i | x | x | x | x | i
CCOc1ccc(N(CCC#N)S(=O)(=O)c2ccc(OC)cc2)cc1 | u | u | u | i | -22% | 21µM*
O=S(=O)(CCN1CCN(C(c2ccccc2)c2ccccc2)CC1)C(F)(F)F | i | u | 18µM* | i | u | i
CC1=C(C(=O)OC2CCCCCC2)C(c2cccc(Cl)c2)CC(=O)N1 (configuration not stated) | u | x | x | i | -29% | i
COc1cc(C#Cc2c(-c3cncn3C)n(C)c3ccc(-c4cnc(OC)nc4)cc23)cc(OC)c1 | u | u | u | i | 20µM* | u
O=C(C[n+]1csc2ccccc21)c1ccc(I)cc1 | i | x | x | x | x | i
COc1ccc(C(=O)c2c(C)oc3ccc(O)cc23)cc1 | i | 0% | -7% | i | -6% | i
CC(C)c1ccc(Nc2c(-c3ccc(N(C)C)cc3)nc3cnccn23)cc1 | i | x | x | i | 8% | i
SMILES | KB-3-1 tox | HT1080NT lethal | HT1080 IDH1KD tx | S2 tox | ATXN2 expr inh | KB-V1 cytotox
Cc1cnc(NC(=O)c2ccc(F)c(S(=O)(=O)N3CCOCC3)c2)s1 | i | 11% | 4% | i | 23% | 18µM*
O=C(N[C@H]1CCCCNC1=O)c1cc(COc2ccc(F)cc2F)on1 | i | 0% | -4% | i | x | i
Fc1ccc(Nc2ccnc(Nc3ccc(F)cc3)n2)cc1 | i | u | u | i | 24% | 15µM*
CCOC(=O)c1[nH]c(C)c(CCC(=O)Nc2c(C)cc(C)cc2C)c1C | i | x | x | i | 4% | i
COc1ccc(CN2C(=O)CCC2(C)C(=O)NC2CCCCCC2)cc1 (configuration not stated) | i | 1% | 7% | i | -2% | 15µM*
Cc1nc2ccccn2c1-c1csc(Nc2cccc(O)c2)n1 | u | 1.6µM* | 1.5µM* | u | -8% | 10µM*
COc1ccc(-c2nc(SCC(=O)Nc3ccc4c(c3)OCO4)c(-c3ccccc3)[nH]2)cc1 | i | x | x | i | 1% | i
Cc1nc(C)c(C(=O)NCCC(c2ccccc2)c2ccccc2)o1 | u | -17% | -29% | i | -25% | 8.2µM*
O=C(NCC(c1cccs1)N1CCOCC1)c1cc(F)cc(F)c1 (configuration not stated) | u | 7.3µM* | 5.8µM* | i | x | u
CC(=O)OCC(=O)Nc1ccc([N+](=O)[O-])cc1Cl | i | 7% | 2% | i | 0% | u
CC(C)C(N)c1csc(Nc2nncc3ccccc23)n1 (configuration not stated) | i | u | u | i | 0% | u
Cc1ccccc1S(=O)(=O)Nc1nc2ccccc2nc1N1CCc2ccccc2C1 | i | -9% | -19% | i | 28% | 21µM*
CCc1nc2ccccc2c(C(=O)Oc2cccc3cccnc23)c1C | i | -9% | -23% | i | 11% | u
COC(=O)c1sccc1S(=O)(=O)N1CCC(n2c(CC3CCCC3)nc3cccnc32)CC1 | x | x | x | i | x | x
COc1cccc(/C=N/NC(=O)CNC(=O)c2cccnc2)c1O | i | u | 12µM* | i | u | i
CCOc1ccccc1C(=O)N[C@H](C(=O)OCc1cc(=O)oc2cc(C)ccc12)C(C)C | i | -19% | -23% | i | -22% | 3.3µM*
O=C(NC1CCCCC1)C1CCCN(c2nnnn2-c2ccccc2)C1 (configuration not stated) | i | 21% | -7% | i | -17% | 16µM*
O=[N+]([O-])c1ccc(-n2nnnc2-c2ccccc2)cc1 | i | 2% | 4% | i | x | i
Cc1c(C)c2cccnc2c2ncccc12 | 6.5µM* | 10µM* | 5.2µM* | u | u | u
